Reference: ChEMBL document CHEMBL4513216, “Probing the Open Global Health Chemical Diversity Library for Multistage-Active Starting Points for Next-Generation Antimalarials” (ACS Infect Dis, 2020)
Hit rate of the full screen: of about 69,000 compounds, about 8,600 (12%) showed an effect of 50% or more. The sample holds strong results, similar compounds and a random draw of the others, so the mix is not that of the screen.

The compounds below were run on Plasmodium berghei (assay: Screen against P. berghei liver stage (PbLuc), transformed with Luciferase, at 10uM). Conditions: tested at 10 uM.
Format: functional, HepG2

| SMILES | INHIBITION [%] |
| --- | --- |
| Cc1cc(CNc2nccc(N)n2)c2[nH]c(C)c(C)c2c1 | 66.9 |
| O=C(c1ccc[nH]1)N1CCCC(c2cc(C(F)(F)F)[nH]n2)C1 (stereo not given) | 54.4 |
| O=C(O)[C@]12CCCN(CC3CCOC3)C[C@H]1CN(c1ncccn1)C2 (stereo not given in full) | 53.9 |
| CC(NC(=O)OC(C)(C)C)c1nnc(S(=O)(=O)Cc2ccccc2Cl)o1 (stereo not given) | 21.5 |
| Cn1ncc2c1C(COCC1CC1)CN(Cc1ccncc1)C2 (stereo not given) | 22.2 |
| CC(CNC(=O)CCCn1cncn1)N1CCc2ccccc2C1 (stereo not given) | 69.7 |
| CCCc1noc(CCC(=O)N2CCCC2c2cccc(OC)c2)n1 (stereo not given) | -34 |
| COC1CN(C(=O)CC(C)C)CCC(=O)N(C)c2ccccc21 (stereo not given) | 1.8 |
| CCOc1cc(CNCc2ncc[nH]2)c(Cl)cc1OC(C)C | 33.1 |
| O=C(NCC1CCN(c2ncccn2)CC1)c1cnccn1 | 71.8 |
| Cc1ccccc1-n1cc(CNc2ncnc3c2CCNCC3)cn1 | -20.7 |
| Cc1cc(NCc2ccccc2CN2CCCCC2)n2ncnc2n1 | 54.4 |
| C1CCC(NC2CCCN(Cc3noc(C4CC4)n3)C2)C1 (stereo not given) | 17.3 |
| Cn1cc(N2CC3(CCN(Cc4ccsc4)CC3)OCC2=O)cn1 | 54.4 |
| O=C(NCC1CC1)C1CCC2(CCN(C(=O)c3ccccn3)CC2)O1 (stereo not given) | -3.44 |
| Cc1cnn(CC2CCCCN2C(=O)CC(F)(F)F)c1 (stereo not given) | 9.14 |
| Cc1cccc(CN(Cc2ccc(C)o2)C2CC(C)(C)NC(C)(C)C2)n1 | 53.5 |
| Cc1ccc(C(=O)NCCn2nc(-n3cncn3)ccc2=O)c(C)c1 | 16.5 |
| CC(C)c1nnsc1CNC(=O)C1CCN(C(=O)C2CCCC2)CC1 | 41.6 |
| Cc1noc(C(C)N2CCN(CCN3CCCC3=O)CC2)n1 (stereo not given) | -29.1 |
| CN(Cc1csc(-c2cccs2)n1)C(=O)CCn1ccccc1=O | -33 |
| Cc1cc(I)c2c(c1)C(=O)C(CN1CCCC1)(CN1CCCC1)CO2 | -55.3 |

| SMILES | INHIBITION [%] |
| --- | --- |
| O=C(NCC1CCCOC1)c1ccc(-c2ccccc2)[nH]c1=O (stereo not given) | -29.1 |
| O=C(CCc1cc2n(n1)CCCN(C(=O)[C@H]1CCCO1)C2)NC1CC1 | 33.4 |
| O=C(O)c1ccc(C2CCCN(C(=O)c3ccc[nH]3)C2)cc1 (stereo not given) | 36.8 |
| Cc1cc(C)nc(Nc2cccc(C3CCCN(C)C3)n2)n1 (stereo not given) | 28.4 |
| COc1ccc(C(=O)N2C[C@@H](O)[C@H](NCCc3ncccc3C)C2)cc1 | -15.3 |
| CN(Cc1cn2c(n1)CN(C1CCOC1)CC2)Cc1ccco1 (stereo not given) | 10 |
| CSCCC1c2nc[nH]c2CCN1Cc1cncn1C (stereo not given) | 56.1 |
| Cc1cccnc1NCCNC(=O)[C@H]1CNC[C@@H](C(=O)N2CCCC2)C1 | 18.5 |
| CC(=O)N1CCC2(CCN(Cc3cccc(F)c3)CC2)CC1 | -12.1 |
| CCCS(=O)(=O)N1C[C@@H]2CN(Cc3cccs3)CCO[C@@H]2C1 | -2.46 |
| O=C(NCCCC(=O)N1Cc2ccccc2C1)NCc1cccnc1 | 66.3 |
| Cc1cc(C(=O)NCCN2CCCc3ccccc32)[nH]n1 | 48.8 |
| COc1ccc(CNCc2ccnc(N3CCOCC3)c2)cc1OC | 27.1 |
| Cn1ncc2c(NCCCOc3cccnc3)nc(C3CCCC3)nc21 | 44.8 |
| Cc1cnc(N2C[C@H]3CCN(CC4CC4)C[C@H]3C2)nc1 | -21.7 |
| Cc1ccccc1CSc1nc(N)cc(N2CCOC(C(N)=O)C2)n1 (stereo not given) | -19.2 |
| N#CCCSc1nnc(Cc2ccccc2F)o1 | 20.5 |
| CCCc1n[nH]c(C2CN(C(=O)CCCn3ccnc3)CCO2)n1 (stereo not given) | -18.9 |
| CC(=O)N1CCCCC[C@@H]2[C@@H]1[C@H](c1cccc(F)c1)CN2CCC(N)=O | 32.95 |
| c1cc(-c2cn[nH]c2)ccc1CN1CCNCC1 | 14.6 |
| Cc1c(Cl)cccc1NC(=O)CN(Cc1cccnc1)C(C)C | 73.2 |
| O=S(=O)(CC1CCCCO1)Nc1cnn(Cc2ccccc2)c1 (stereo not given) | 33.7 |

| SMILES | INHIBITION [%] |
| --- | --- |
| Cc1ncsc1C(=O)NC1CCN(Cc2ccc(C(F)(F)F)cc2)CC1 | 62.6 |
| NC(=O)C1CCCN1C1CCN(C(=O)c2cccc3c2OCO3)CC1 (stereo not given) | 8.59 |
| Cc1cccc(S(=O)(=O)N2C[C@@H]3C[C@H](C(=O)N(C)C)[C@H](C2)O3)c1 | 42.3 |
| Cc1ccccc1CN(C)C(=O)CN1CCCCC1Cn1cncn1 (stereo not given) | 81.2 |
| CCc1noc(C(C)N(C)CC(=O)Nc2cccc(C)c2C)n1 (stereo not given) | 41.4 |
| CCc1noc(C(C)N(C)CC(=O)Nc2c(C)cccc2C)n1 (stereo not given) | -8.69 |
| CN1CCOC(CNCCCOc2ccc(C#N)cc2)C1 (stereo not given) | -89.9 |
| Fc1ccccc1Cc1noc(CN2CCC(C3CCCCC3)C2)n1 (stereo not given) | 49.9 |
| O=c1[nH]c(NCCO)nc2c1C1(CCCC1)Cc1ccccc1-2 | 62.3 |
| COc1cc(CC2CC(C(N)=O)=NO2)cc2c1OCO2 (stereo not given) | 16.3 |
| COCC(=O)N1CC2=CC(C)(C)COc3ccc(OC)c(c32)C1 | 48 |
| CCCS(=O)(=O)NCC(C)(O)c1ccsc1 (stereo not given) | 20.9 |
| CN(CC(=O)NC1CC1)S(=O)(=O)c1ccc(F)cc1Cl | -26.8 |
| CCS(=O)(=O)N1C[C@@H]2CN(Cc3cccs3)CCO[C@@H]2C1 | 90.7 |
| CCc1ncc(CN2CCC(Oc3ccccc3OC)CC2)cn1 | -40 |
| c1cc(CN2CCC3(CC2)CC(N2CCCC2)CO3)co1 (stereo not given) | -4.82 |
| CN(C)C(=O)CN1C[C@H]2CCN(c3ncccn3)CC[C@H]2S1(=O)=O | -85.3 |
| COc1ccc(C2CCCN2Cc2nc3c(cnn3C)c(=O)[nH]2)cc1 (stereo not given) | -5.25 |
| Cc1ccc(N2CC[C@H]3CN(C(=O)c4ccn(C)n4)C[C@H]3C2)nn1 | 75.6 |
| NCC(=O)N1CCC(c2ccnc(Nc3cc(C(F)(F)F)ccn3)n2)C1 (stereo not given) | 19.3 |
| O=C(O)c1cc(Br)cnc1OCC1CC1 | 14.4 |
| CCn1cc(S(=O)(=O)N2CCCC3(CC=CNC3=O)C2)c(C)n1 (stereo not given) | -42.9 |

| SMILES | INHIBITION [%] |
| --- | --- |
| CS(=O)(=O)NCC1CCCN(C(=O)c2cc3ccccc3o2)C1 (stereo not given) | 57.8 |
| CSC(C)C(=O)N1CCCN(c2ncccc2C#N)CC1 (stereo not given) | 1.78 |
| O=C(NCCn1ccnc1)c1ccn(-c2ccccc2)n1 | 1.78 |
| CC(C)c1noc(CCCC(=O)NC(C)c2ccccn2)n1 (stereo not given) | -30.6 |
| COc1c(C2CCCN2C(=O)c2cc(C)on2)c(C)nn1C (stereo not given) | 14.1 |
| Cc1ccc(CN2CC3(CCN(C(=O)c4cscn4)C3)C2)s1 | 35.1 |
| COc1ccc(C)cc1-n1cnnc1C1CCCN(C)C1 (stereo not given) | 29.8 |
| Cn1nc(Cn2ccnc2)c2c1CN(C(=O)c1ccoc1)C2 | 47.4 |
| Cc1cc(C)nc(Nc2cccc(C3CCCN(CC4CC4)C3)n2)n1 (stereo not given) | 47.2 |
| Cc1ccc(C(C)C(=O)N2CCCN(Cc3cscn3)CC2)cc1 (stereo not given) | 15.2 |
| CCS(=O)(=O)N1C[C@@H](c2cc(O)nc(C)n2)[C@H](c2ccccc2F)C1 | 3.69 |
| OCC1CCCN1c1cc(NCc2cccc3cccnc23)ncn1 (stereo not given) | -21.8 |
| CC(NC(=O)c1ccc(CS(C)(=O)=O)o1)c1ccc(F)c(F)c1 (stereo not given) | 12.3 |
| Cn1nccc1C(=O)N1CCCC1c1[nH]ncc1C(N)=O (stereo not given) | -31 |
| Cc1ncc(C(=O)N2C[C@@H]3CC[C@H]2CN(S(=O)(=O)N(C)C)C3)c(C)n1 | 34.8 |
| COc1cc(CNc2cnn(CC(F)F)c2)ccc1O | 21.9 |
| CC(O)c1cn(CC2CCN(C(=O)CN(C)C(C)C)CC2)nn1 (stereo not given) | 8.51 |
| O=C(c1cccs1)N1CCC2(CC1)CCN(S(=O)(=O)C1CC1)CC2 | 45.7 |
| CC(=O)N1CCC(n2nccc2-c2cnc(NCCO)nc2)CC1 | 33.7 |
| COCc1nc(C(=O)NS(=O)(=O)c2ccc(F)c(F)c2)cs1 | 21.1 |
| CN(C)C(=O)N1CCC2(CC1)COCCN(c1ncccn1)C2 | -30 |
| CS(=O)(=O)N1CC2(CCN(CC3CCCCC3)CC2)Cc2ccccc21 | 46.6 |

| SMILES | INHIBITION [%] |
| --- | --- |
| CNC(=O)COc1ccc(CNCc2cc(F)ccc2F)cc1 | -4.12 |
| CC(C)(CNC(=O)COc1cccc(F)c1)C(N)=O | 46.75 |
| Cc1nc(N2CCN(S(C)(=O)=O)CC2)cc(-n2cnc(C)c2C)n1 | 23.9 |
| O=C(COc1ccccc1F)NCCC(O)c1ccoc1 (stereo not given) | -16.9 |
| CNC(=O)Nc1cc(-c2ccccc2C)nn1CCO | -60 |
| Cc1nnc(NCc2cccc(OCC3CCCO3)c2)c(C#N)c1C (stereo not given) | 1.74 |
| O=c1c(-c2ccnc(NC3CCCCC3)n2)cnc2sc(Cl)cn12 | 29.3 |
| O=C(c1csc(C2CC2)n1)N1CCCCC1Cn1cccn1 (stereo not given) | 52.5 |
| COc1cccc(CN(C)CC(=O)NC2(C)CCS(=O)(=O)C2)c1 (stereo not given) | -27.9 |
| CC(O)c1cn(Cc2ccc(F)cc2)nn1 (stereo not given) | 23.6 |
| Cc1ccccc1N1CCCN(C(=O)CC2CN(C(C)C)CCO2)CC1 (stereo not given) | 60.3 |
| O=C(CNc1cc(-n2cnnn2)ccc1F)Nc1ccccc1Cl | 41.4 |
| Cc1ccnc(NCCNC(=O)C2CC3(CCNCC3)CN2C)c1 (stereo not given) | -17.9 |
| Cn1cnc2c1C(C(=O)N1CCCC1)N(CC1CC1)CC2 (stereo not given) | 0.804 |
| Cc1cnn(-c2cccc(N3CCCC3)n2)c1 | 30.3 |
| CN(C)c1cccc(CNCc2ccc(N3CCOCC3)cc2)c1 | 34.1 |
| COc1ccc(NC(=O)COc2nn(C)c3nc(C)cc(C)c23)cn1 | 22.8 |
| O=C(c1cccnc1N1CCOCC1)N1CCCC(n2cccn2)C1 (stereo not given) | -62.365 |
| COc1ccc(C2Nc3cc(Cl)ccc3C3=NCCN32)cc1OC (stereo not given) | 72.8 |
| COc1ncc(CN2CCOC(C)(C(=O)N3CCOCC3)C2)cn1 (stereo not given) | 41.2 |
| CCOCC1CCN(C(=O)Nc2ccc(-c3csnn3)cc2)C1 (stereo not given) | 60 |
| Cn1cnc(S(=O)(=O)N2C[C@H]3CC[C@@H](C2)N(Cc2ccccn2)C3)c1 | 20.9 |
